Experimental findings from ChEMBL document CHEMBL4513216, “Probing the Open Global Health Chemical Diversity Library for Multistage-Active Starting Points for Next-Generation Antimalarials” (ACS Infect Dis, 2020) are described below.

Among all 69,000 compounds or so, about 8,600 (12%) showed an effect of 50% or more. The sample holds strong results, similar compounds and a random draw of the others, so the mix is not that of the screen.

The assay deals with Plasmodium berghei. Nature of the assay: Screen against P. berghei liver stage (PbLuc), transformed with Luciferase, at 10uM. The following applies: tested at 10 uM. Type of assay: functional, HepG2.
`CN(Cc1ccsc1)C(=O)c1cc2c([nH]c1=O)CCC2`: the INHIBITION is -9.6%.
With `CNC(=O)CCOC(=O)c1cccc(-n2ccc(C(F)(F)F)n2)c1` the figure was 24.8%; with `Cc1ccc(N2CCC(c3[nH]ncc3Cc3ccccc3)CC2)nn1`, 49.2%; with `CN(Cc1cc[nH]n1)C(=O)c1cn(Cc2ccccc2Cl)nn1`, 39.4%.
The value for `CCn1nnc2c1C(COC)CN(Cc1cccs1)C2` (stereo not given) was -0.113%; that for `O=C([C@H]1CCCO1)N1CCC2(CC1)C(=O)N(CC1CC1)c1ccccc12` was 17.4%; that for `O=S(=O)(C1CC1)N1CCC2(COCc3cnc(NCC4CC4)nc32)C1` (stereo not given) was 57.4%.
The value for `CCc1nccn1CCC(=O)N1CCN(c2ccccc2C)CC1C` (stereo not given) was 66.7%; that for `O=C(NC1CC1)[C@@H]1CCO[C@@H]2CCN(Cc3ccsc3)C[C@H]21` was 27.3%; that for `O=S(=O)(c1cn[nH]c1)N1CCC(O)(CN2CCC(F)(F)CC2)C1` (stereo not given) was -5.452%.
Take `Cc1nc(N2CCC(O)(c3ccc(F)cc3)CC2)c2c(C)nn(C)c2n1`: the INHIBITION came out at 51.2%.
The value for `CCCNC(=O)c1cccc(CNCc2csc(C(C)C)n2)c1` was 55.1%; that for `CC(C)NC(=O)CC1COC2(CCN(Cc3cccs3)CC2)C1` (stereo not given) was 29.9%; that for `CN(C)CCN1CC2(CCC1=O)CCN(C(=O)c1ccn(C)n1)CC2` was 35.1%.
As for `COCCCN(Cc1ccncc1)c1cc(C)ncn1`, the INHIBITION was determined as 10%.
`CNc1nc(C)c(C(=O)N2CCCCC2CCN2CCOCC2)s1` (stereo not given): the INHIBITION is 13.6%.
With `CCCN(CC(=O)N(C)C)C(=O)c1ccc(-c2nc(C)cs2)cc1` the figure was 18.9%.
With `C[C@@H]1CN(CCOc2ccc(F)cc2)CC[C@@]1(O)C1CCOCC1` the figure was 28.8%.
With `Cc1ccc(CN(CCN(C)C)Cc2ncc[nH]2)s1` the figure was 17.6%; with `O=C(Cn1cccn1)N1CCC(Oc2ccc(C(F)(F)F)cn2)CC1`, 40%.
As to `CN(CCCc1cnn(C)c1)Cc1cc2n(n1)CCNC2`, the INHIBITION was 52.6%.
The value for `Cc1nc(C)n(CC2CCCN(CCC(=O)N3CCOCC3)C2)n1` (stereo not given) was -2.19%; that for `COCCNC(=O)Nc1ccc(-c2nc(C(C)C)no2)cc1` was -36.4%; that for `CN1CCN([C@@H]2CN(C(=O)c3cc4ccc(F)cc4[nH]3)C[C@H]2O)CC1` was 36%.
As to `Cc1ccc(CN2CCC3(CCN(S(=O)(=O)c4ccccc4)C3)C2)o1` (stereo not given), the INHIBITION was found to be 56.8%.
The value for `Cn1ccnc1COc1ccc(CN2CCC(C(N)=O)CC2)cc1` was -14.7%; that for `O=C(c1n[nH]c2c1CN(C1CCOC1)CC2)N1CCOCC1` (stereo not given) was 9.97%; that for `O=C(NCC(F)(F)F)c1ccncc1` was -6.67%.
With `CCCn1cc(C(=O)N2CCOC(c3nc(-c4cccs4)no3)C2)cn1` (stereo not given) the figure was 48.6%.
The value for `CSCc1noc(CNC(=O)[C@H]2CNC[C@@H](C(=O)N3CCCC3)C2)n1` was 38.5%; that for `COCC1CC2(CCN(C(=O)c3occc3C)CC2)CN1C(C)C` (stereo not given) was 18.4%; that for `CCOC(=O)Cn1nnnc1-c1ccccc1` was 64%.
`CCCC(=O)N1C[C@@H]2CCN(c3cnccn3)C[C@@H]2C1`: the INHIBITION is on record as -30.7%.
With `c1cnc(N2CCCC3(CCN(c4ncccn4)C3)C2)nc1` (stereo not given) the figure was 44.8%; with `Cc1cc(NCc2cccc(C#N)c2)ccc1C(N)=O`, -0.759%.
The value for `Cc1cc(C(=O)N2CCN(Cc3ccsc3)CC2)n(C)n1` was -3.2%.
`CCOCC1CN(Cc2cccnc2)Cc2nn(C)cc21` (stereo not given): the INHIBITION is -21.4%.
The value for `Cc1cnn(CC(=O)N2CCC(c3ccn4nccc4n3)CC2)c1` was 32.7%.
With `COC(=O)C(C)N1CCCc2cc(OC)ccc2C1` (stereo not given) the figure was 59.2%.
`Cc1noc(C)c1-c1cccc(C2CN(CC(=O)N(C)C)CCO2)n1` (stereo not given): the INHIBITION is 24.35%.
The value for `CC(=O)N1CCCN(C(=O)CN(C)c2ccc(Cl)cn2)CC1` was 22.8%; that for `Cc1ccc(C(=O)N2CCC3(CCCN(c4ccc(C)nn4)C3)C2)cn1` (stereo not given) was 18.6%.
With `CN(C)[C@@H]1CCN(C(=O)Cc2cccs2)[C@H]1Cc1ccncc1` the figure was 74.2%.
With `CCNC(=O)N1CCC(NC(=O)NCCCc2cccc(F)c2)C1` (stereo not given) the figure was 35%; with `COc1cccc(OC2CN(C(=O)CCn3cnnn3)C2)c1`, 55.9%.
In the case of `Cc1cccn2c(NC(C)(C)C)c(C3CCN(C(=O)C4CC4)CC3)nc12`, the INHIBITION is on record as -4.49%.
The value for `Cn1nccc1-c1ncc2c(c1C(=O)O)CCN(Cc1ccncc1)C2` was 20.1%.
For the compound `O=C(c1cocn1)N1CCC2(CC1)CC(Oc1ccccn1)CO2` (stereo not given), the INHIBITION came out at -0.804%.
Take `Cc1n[nH]c(C)c1CCc1n[nH]c(=O)n1Cc1cccs1`: the INHIBITION worked out at -54.9%.
The value for `c1cc(-c2noc(CN3CCc4c(ncn4C4CC4)C3)n2)cs1` was 31.1%; that for `CCn1nc(C)c2nc(C)nc(NCCc3ccccc3)c21` was 46.4%; that for `Cc1oc(C(C)C)cc1C(=O)N1C[C@@H]2CC[C@H]1CN(c1ncccn1)C2` was -28.7%.
Consider `O=C(c1cccnc1)N1C[C@H]2CN(Cc3cccc(F)c3)C(=O)[C@H]2C1`, for which the INHIBITION stood at -55.2%.
`c1csc(CNc2ccccc2Cn2cncn2)c1`: the INHIBITION stood at -56.8%.
For the compound `CCC(O)CN1CCN(C(=O)c2sccc2C(C)C)CC1` (stereo not given), the INHIBITION was found to be 23.4%.
